Bioassay records deposited in PubChem BioAssay by National Center for Advancing Translational Sciences (NCATS).
Pf growth 96h: Primary qHTS for delayed death inhibitors of the malarial parasite plastid, 96 hour incubation | Potency, µM (series often up to 28.7 µM), usual class: inhibitors | 320,000 compounds, 6.9% hits | P. falciparum luciferase reporter growth, 96 h
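Two parasite generations (96 h, 37 C, 5% CO2) of compound exposure in infected erythrocytes (0.05% parasitemia, 2% hematocrit). Luciferase-reporter P. falciparum; decreased luminescence indicates inhibited growth, aimed at apicoplast-acting delayed death.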
NS1 function inh: qHTS Assay for Inhibitors of Influenza NS1 Protein Function. 270,000 compounds, 0.4% hits. Potency, µM (top dose mostly 46.1 µM); calls by dose curve; note: actives are rising curves; nearly all actives have a fitted effect of over 50% in size
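Recovery from NS1-induced slow growth read by OD600 in budding yeast switched to galactose assay medium (pH 6.0, -URA) at 1:100 dilution. Compound 23 nl per well; the matching strain lacking NS1 serves as control.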
Sm TGR block: qHTS Assay for the Inhibitors of Schistosoma Mansoni Peroxiredoxins; Schistosoma mansoni thioredoxin glutathione reductase (TGR), Q962Y6; AID 485364, 2010; Potency, µM (highest dose often 114 µM), most hits filed as inhibitors; 360,000 compounds, 3% hits; purified TGR, DTNB reduction, TNB absorbance 405 nm; note: nearly all actives have a fitted effect of over 60% in size
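Kinetic colorimetric format: TGR-catalysed, NADPH-driven DTNB reduction monitored via TNB absorbance. Enzyme dispensed at 20 nM; compound exposure 15 min at room temperature before reaction start.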
Pf growth 48h: Primary qHTS for delayed death inhibitors of the malarial parasite plastid, 48 hour incubation | 310,000 compounds, 5.9% hits | Potency, µM (titrated, usually from 28.7 µM), most hits filed as inhibitors | P. falciparum luciferase growth in erythrocytes, 48 h
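A one-generation exposure of luciferase-tagged malaria parasites in RPMI 1640/Albumax erythrocyte culture, 37 C and 5% CO2. Inhibition is inferred from decreased luminescence after adding detection reagent.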
AMA1 RON2 block: qHTS for Inhibitors of AMA1-RON; Towards Development of Antimalarial Drug Lead: Primary Screen; 360,000 compounds, 0.2% hits; AlphaScreen AMA1-biotinylated RON2 peptide binding; Potency, µM (doses to about 58.2 µM), hits mostly inhibitors; AID 720542, 2013; Plasmodium falciparum AMA1 (3D7) - RON2 peptide interaction; note: nearly all actives have a fitted effect of over 45% in size
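AMA1 (3D7) with his tag at 25 nM final met compounds first, then biotinylated RON2 peptide at 25 nM; detection used donor plus acceptor beads, 10 µg/mL apiece, read by AlphaScreen after 30 min at room temperature.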
Hits are given with their value; - = inactive; ? = inconclusive; . = not tested or not shown; [ ] = another dose, or the depositor's remark. In the library only some 11% were active in any assay of this set; here they are far more common. Unless noted, calls come from the whole dose curve; as a rule, active = well fitted curve in the direction sought with a large enough effect; inconclusive = small, poorly fitted or top-dose-only effect, or another doubt; inactive = no such curve, though single readings can be large; an effect the other way counts as inactive or inconclusive.

SMILES	Pf growth 96h	NS1 function inh	Sm TGR block	Pf growth 48h	AMA1 RON2 block
CCc1cc2c(=O)n(Cc3ccco3)c(SCC(=O)NC3CCS(=O)(=O)C3)nc2s1 (stereo not given)	?	.	15.8µM	?	-
COc1ccc(C2=NO[C@@H]3C(=O)N(c4ccc5c(c4)OCCO5)C(=O)[C@H]23)cc1OC	-	?	45µM	-	-
Cc1ccccc1-n1nc2c(c1NC(=O)/C=C\c1ccc3c(c1)OCO3)CSC2	12µM	-	-	?	-
Cc1cccnc1NC(=O)/C=C/c1ccc2c(c1)OCO2	10µM	-	-	-	-
CC(C(=O)N1CCCC1)c1ccc([N+](=O)[O-])cc1 (stereo not given)	15µM	-	-	-	-
Cc1ccccc1NC(=O)N1C2CCCC1CC(NC(=O)C(C)(C)C)C2 (stereo not given)	11.7µM	-	-	-	-
O=C(CN1CCCC1)Nc1nc(-c2ccc3c(c2)CCN3C(=O)c2ccccc2F)cs1	?	-	-	15µM	-
COc1ccc(/C=N/Nc2cc(C)nc(-n3nc(C)cc3C)n2)cc1	?	-	-	1.5µM	-
CCn1cc2nc(SCC(=O)Nc3ccc(F)cc3F)n(Cc3ccccc3)c(=O)c2n1	13µM	-	-	?	-
COc1ccc(/C=N/N=C2/CC(C)(C)Cc3n[nH]c(=O)cc32)cc1	-	.	13µM	-	-
Cc1ccc2c(cnn2C(=O)CCC(=O)NCc2cccc(Br)c2)c1	2.6µM	-	-	-	-
CN1CCN(c2nc3ccccn3c(=O)c2C=O)CC1	-	-	-	-	-
COC(=O)c1ccc(NN=Nc2ccc(C)cc2)cc1	-	-	?	-	-
COc1cccc(CNCCc2ccccc2)c1OC	-	.	-	-	-
OC(COc1ccc(CN2CCCCO2)cc1)CN1CCCCC1 (stereo not given)	12µM	-	-	?	-
O=C(Nc1cc(S(=O)(=O)N2CCOCC2)ccc1Cl)c1ccc(=O)[nH]c1	-	.	-	-	-
N/C(=N\OC(=O)C(c1ccccc1)c1ccccc1)c1ccncc1	?	-	-	2.94µM	-
Clc1ccc(SCc2cn3ccsc3n2)cc1	10µM	-	-	-	-
CC(=O)c1cccc(OCc2cc(C(=O)N(C)CCC3CCOCC3)no2)c1	-	?	2.2µM	-	-
CCN1CCN(Cc2c(O)ccc3c2O/C(=C\C=C\c2ccccc2OC)C3=O)CC1	4.15µM	-	?	2.94µM	-[11.6 µM]
COc1ccc(Br)c(C(=O)NNC(=O)c2ccc(NS(=O)(=O)c3cccs3)cc2)c1	-	.	-	-	-
CCc1ccccc1N1CCN(S(=O)(=O)c2cc(OC)ccc2OC)CC1	10µM	-	-	-	-
COc1ccc(N=C2C(=O)N3c4c(cccc42)C(C)=CC3(C)C)cc1	12µM	-	-	?	-
CCc1cc2c(=O)n(Cc3ccco3)c(SCC(=O)NCC3CCCO3)nc2s1 (stereo not given)	-	-	-	?	-
COc1ccc(CCNC(=O)c2cccs2)cc1OC	-	-	-	-[1.15 µM]	-
SMILES	Pf growth 96h	NS1 function inh	Sm TGR block	Pf growth 48h	AMA1 RON2 block
CCOC(=O)N1CCN(c2nc3ccccn3c(=O)c2C=O)CC1	0.828µM	-	-	0.294µM	-
COc1nc(OC)nc(N2CCC(NC(=O)C(Cc3ccc(C(C)C)cc3)NC(C)=O)CC2)n1 (stereo not given)	-	-	-	10.4µM	-
O=C(c1cccs1)N1CCN(S(=O)(=O)c2ccc(F)cc2)CC1	0.465µM	-	.	-	-
O=C(C1=C[C@H](c2ccc(C(F)(F)F)cc2)C[C@H](OCc2ccc(CO)cc2)O1)N1CCN(Cc2ccc3c(c2)OCO3)CC1	3.7µM	-	?	?	-
CCOC(=O)N1CCN(C(=O)c2ccc3c(c2)N(C)C(=O)/C(=C\c2ccc(OCC)c(OC)c2)S3)CC1	-	-	-	1.17µM	-
O=C(/C=C/c1ccc([N+](=O)[O-])cc1)NCc1cccnc1	-	-	-	-	-
Cc1ccc(-c2nn(CCC#N)cc2C=C(C#N)C#N)cc1	-	-	8.91µM	-	-
COc1ccc(/C=N\N=C2/SC(CC(=O)O)C(=O)N2c2ccc(O)cc2)cc1 (stereo not given)	-	-	-	-	-
CCc1ccc(/C=C2\Oc3cc(OC(=O)N4CCOCC4)ccc3C2=O)cc1	10µM	-	-	?	-
CCOC(=O)Cn1nnnc1CN(Cc1cccs1)Cc1cc2cc(C)ccc2[nH]c1=O	.	-	-	-	-
O=C(Nc1ccccc1C(=O)N1CCCCCC1)c1cccc([N+](=O)[O-])c1	-	-	-	-	?
Cc1ccc(NC(=O)CN(CCc2ccccc2)S(C)(=O)=O)cc1	-	-	-	-	-
S=C(Nc1ccccc1)N1CCn2c1nc1ccccc12	2.6µM	-	-	-	-
CC(=O)c1ccc(OCc2cc(C(=O)N(C)Cc3ccccn3)no2)cc1	10µM	-	13µM	-	-
COc1ccc(Cc2c(C)nn(-c3nc(C)c(C(=O)Nc4ccc(C)cc4C)s3)c2C)cc1	.	.	-	.	.
C=CCn1c(SCc2ccc(Cl)cc2)nc2cc(C(=O)N3CCC(C(N)=O)CC3)ccc2c1=O	6.6µM	-	-	?	-
O=C(NCC1CCCO1)c1ccc(-c2cccc(C(F)(F)F)c2)o1 (stereo not given)	-	-	-	-	-
COc1ccc(S(=O)(=O)N2CCC(N3CCCC3)CC2)cc1	-	-	-	-	-
O=C(CC1C(=O)NCCN1C/C=C/c1ccccc1)NCCCC1CCCC1 (stereo not given)	?	-	-	-	-
COc1ccc(N2CCN(C(=O)c3ccc(NC(=O)C4=CSCCO4)cc3)CC2)cc1	-	-	-	-	-
O=C(NC(Nc1ncc(S(=O)(=O)c2ccc([N+](=O)[O-])cc2)s1)(C(F)(F)F)C(F)(F)F)c1ccc(Cl)cc1	.	-	-	9.3µM	-
CCc1ccc(-c2cn(C3CCCCC3)c(=S)[nH]2)cc1	?	.	-	-	-
O=C(C1=C[C@@H](c2ccc(Br)cc2)C[C@@H](OCc2ccc(CO)cc2)O1)N1CCN(Cc2ccc3c(c2)OCO3)CC1	15µM	-	-	?	-
CCn1ncc(/C=N\NC(=O)c2ccc3c(c2)c(C)c(C)n3Cc2ccccc2)c1C	?	-	-	.	-
CC(Oc1ccccc1F)c1nnc(SCC(=O)NCc2ccc3c(c2)OCO3)o1 (stereo not given)	?	.	-	?	-
SMILES	Pf growth 96h	NS1 function inh	Sm TGR block	Pf growth 48h	AMA1 RON2 block
CC(=O)NC1CC2CCCC(C1)N2S(=O)(=O)c1cccc(F)c1 (stereo not given)	8.28µM	-	-[11.4 µM]	.	-
Cc1ccc(NC(=O)c2nc(S(C)(=O)=O)ncc2N(Cc2ccco2)Cc2ccco2)cc1C	.	.	-	.	.
CCN(CC)C(=O)c1ccc(NS(=O)(=O)c2ccc3[nH]c(=O)[nH]c3c2)cc1	8.3µM	-	-	12µM	-
CCCC(O)(c1ccc(Cl)cc1)C(CN1CCOCC1)c1ccc(Cl)cc1 (stereo not given)	-	-	-	1.9µM	-
Cc1cc(C(=O)C(=O)Nc2nncs2)c(C)n1-c1ccc(Cl)cc1	.	.	-	.	.
O=C(/C=C/c1cccnc1)c1ccc(F)c(F)c1	-	-	28µM	-	-
O=S(=O)(NCCc1ccccn1)c1ccc(OC(F)(F)F)cc1	-	-	-	-	-
O=[N+]([O-])c1ccccc1Oc1ccc(Cl)c2cccnc12	-	.	-	-	-
